Assay results reported in the supplement of paper PMC10981050.
Values joined by “and” are separate entries in the source; they are usually repeats but may differ in a detail not shown here. Equal entries are not always repeated.

Legend:
Assay in all cases: cell viability relative to vehicle control; higher = less cytotoxic
Conditions in all cases: 10 µM
K562 = tested on: K562
Outline: (§1)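 Each screen used CRISPR-edited mutant and wild-type clones from four leukaemia lines. Compounds were acoustically dispensed at a single 10 µM dose, and CellTiter-Glo luminescence was read after 48 h with the supernatant first removed. Viability was analysed in Genedata Screener and given as percent of the on-plate vehicle control.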

MARIMO = tested on: MARIMO
Outline: as §1

MOLM14 = tested on: MOLM14
Outline: as §1

OCI-AML2 = tested on: OCI-AML2
Outline: as §1

SMILES | cell viability (K562; SRSF2 genotype: SRSF2 P95H/wt) | cell viability (K562; SRSF2 genotype: SRSF2 wt/wt) | cell viability (MARIMO; SRSF2 genotype: SRSF2 P95H/wt) | cell viability (MARIMO; SRSF2 genotype: SRSF2 wt/wt) | cell viability (MOLM14; SRSF2 genotype: SRSF2 P95H/wt) | cell viability (MOLM14; SRSF2 genotype: SRSF2 wt/wt) | cell viability (OCI-AML2; SRSF2 genotype: P95H/wt) | cell viability (OCI-AML2; SRSF2 genotype: wt/wt)
CN(C)CCSSCCNC(=O)C1CCN(C(=O)CSc2ccc(Cl)cc2)CC1 | 82% and 85.7% | 81.6% | 68% | 86.9% | 91.8% | 95.1% | 89.8% | 79.5%
OC[C@@H](O)[C@@H](O[C@@H]1O[C@H](CO)[C@H](O)[C@H](O)[C@H]1O)[C@H](O)[C@@H](O)CO [Lactitol] | 101% and 92.3% | 98.9% | 94.4% | 100% | 99.8% | 101% | 91% | 95.1%
COc1cc(OC)cc(N(CCNC(C)C)c2ccc3ncc(-c4cnn(C)c4)nc3c2)c1 | 5.81% and 13.7% | 12.4% | 50.6% | 54.4% | 34.8% | 34.9% | 24.7% | 31.9%
O=C(O)Cc1ccc(O)cc1 [4-Hydroxyphenylacetic acid] | 100% and 101% | 101% | 96.8% | 104% | 95.7% | 101% | 95.5% | 108%
C=C1C(=O)O[C@H]2[C@H]1CCC(C)=C1CC[C@@](C)(O)[C@@H]12 [Micheliolide] | 28.9% and 41.7% | 64.4% | 15.9% | 19.8% | 7.9% | 7.02% | 5.22% | 11.1%
O=C(/C=C/c1ccc(O)cc1)C1=C(O)[C@](O)([C@@H]2O[C@H](CO)[C@@H](O)[C@H](O)[C@H]2O)C(O)=C(/C=C2/C(=O)C(C(=O)/C=C/c3ccc(O)cc3)=C(O)[C@@](O)([C@@H]3O[C@H](CO)[C@@H](O)[C@H](O)[C@H]3O)C2=O)C1=O [Safflower Yellow] | 97.2% and 89.1% | 90.4% | 91.5% | 98.8% | 90.4% | 94.9% | 97.7% | 90.5%
C[C@H](CCC(=O)NCC(=O)O)[C@H]1CC[C@H]2[C@@H]3[C@H](O)C[C@@H]4C[C@H](O)CC[C@]4(C)[C@H]3C[C@H](O)[C@]12C [Glycocholic acid] | 107% and 108% | 109% | 106% | 102% | 100% | 109% | 117% | 98%
OC[C@@H](O)[C@@H](O[C@H]1O[C@H](CO)[C@@H](O)[C@H](O)[C@H]1O)[C@H](O)[C@@H](O)CO [Maltitol] | 98.2% and 88.7% | 98.6% | 99.6% | 105% | 99.6% | 99.9% | 96.8% | 107%
CCN(CC)c1ccc2cc(-c3nc4ccccc4s3)c(=O)oc2c1 [Coumarin 6] | 106% and 105% | 102% | 106% | 112% | 108% | 107% | 101% | 108%
CC1(C)CCC[C@](C)([C@H]2CC[C@]3(C)[C@@H]2[C@H](O)C[C@@H]2[C@@]4(C)CC[C@H](O)C(C)(C)[C@@H]4[C@@H](O)C[C@]23C)O1 [Panaxatriol] | 105% and 99.1% | 97.5% | 103% | 105% | 98.6% | 103% | 102% | 109%
COc1ccc2[nH]cc(CCNC(C)=O)c2c1 [Melatonin] | 104% and 109% | 100% | 109% | 101% | 103% | 105% | 118% | 103%
OC[C@H]1O[C@@H](n2cnc3c(O)nc(O)nc32)[C@H](O)[C@@H]1O [Xanthosine] | 101% and 100% | 96% | 99.9% | 101% | 99.6% | 98.5% | 93.2% | 99.7%
Cc1c(O)c(=O)ccn1C [Deferiprone] | 96.7% and 92.2% | 93.6% | 90.6% | 102% | 87% | 93.9% | 90.5% | 96.3%
C[n+]1cc2c3c(ccc2c2ccc4cc5c(cc4c21)OCO5)OCO3 [Sanguinarine chloride] | 0.68% and 0.46% | 0.74% | 0.3% | 0.38% | 0.25% | 0.34% | 0.31% | 0.29%
CC(=O)O[C@]1(C(C)=O)CC[C@H]2[C@@H]3C[C@H](C)C4=CC(=O)C=C[C@]4(C)[C@@]3(F)[C@@H](O)C[C@@]21C [Fluorometholone Acetate] | 93.4% and 95.3% | 85.4% | 96.4% | 105% | 97.6% | 93.5% | 99.5% | 113%
Nc1nonc1C(=Nc1ccc(F)c(Cl)c1)NO | 97% and 107% | 101% | 92% | 97.2% | 93.8% | 100% | 98.2% | 111%
NCCCNCCCCNCCCN [Spermine] | 104% and 102% | 104% | 103% | 111% | 100% | 103% | 101% | 106%
COc1cc2ncnc(Nc3ccc(F)c(Cl)c3)c2cc1NC(=O)/C=C/CN1CCCCC1 | 63.7% and 73.8% | 87.8% | 55.2% | 58.2% | 26.9% | 54.4% | 20.2% | 37.2%
CC1(C)O[C@@H]2C[C@H]3[C@@H]4CCC5=CC(=O)C=C[C@]5(C)[C@H]4[C@@H](O)C[C@]3(C)[C@]2(C(=O)CO)O1 [Desonide] | 97.9% and 104% | 102% | 102% | 110% | 106% | 100% | 104% | 121%
COc1ccc2c(c1)c(CC(=O)O)c(C)n2C(=O)c1ccc(Cl)cc1 [Indomethacin (Indocid, Indocin)] | 98.6% and 106% | 105% | 110% | 107% | 106% | 107% | 117% | 114%
NS(=O)(=O)c1ccc(NC(=O)Nc2ccc(F)cc2)cc1 | 99.9% and 107% | 107% | 115% | 113% | 110% | 108% | 99.6% | 95%
